# In PMC7862700, “An all-to-all approach to the identification of sequence-specific readers for epigenetic DNA modifications on cytosine”:
# Assays:
# Assay in all cases: DAPPL (digital affinity profiling via proximity ligation, sequencing); 10 mM Tris-HCl pH 7.5, 50 mM NaCl, 1 mM DTT, 4% glycerol, room temperature, 30 min; GST-TFs on glutathione beads, 16-mer random dsDNA library, 0.1% formaldehyde crosslink after washing; high values mean tight binding
# FLI1 = target: T1, FLI1 (Homo sapiens, UniProt Q01543 1-452); details: protein: recombinant; tags: N-terminal GST; dsDNA, one strand shown
# T1 sequence: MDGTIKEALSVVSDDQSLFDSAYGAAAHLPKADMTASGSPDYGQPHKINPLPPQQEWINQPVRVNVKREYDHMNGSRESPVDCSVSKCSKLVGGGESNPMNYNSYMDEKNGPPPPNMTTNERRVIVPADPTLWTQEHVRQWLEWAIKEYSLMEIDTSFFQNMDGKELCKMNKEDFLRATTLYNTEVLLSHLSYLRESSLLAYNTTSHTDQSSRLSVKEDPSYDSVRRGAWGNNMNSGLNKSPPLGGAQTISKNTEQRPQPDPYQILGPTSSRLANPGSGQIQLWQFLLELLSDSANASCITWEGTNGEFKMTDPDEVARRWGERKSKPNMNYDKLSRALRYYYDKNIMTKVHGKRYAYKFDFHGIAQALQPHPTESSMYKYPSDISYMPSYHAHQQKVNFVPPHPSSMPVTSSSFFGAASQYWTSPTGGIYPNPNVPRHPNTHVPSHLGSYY
# Procedure, shortened: (§1)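 Human transcription factors were made in yeast as GST fusions, captured on glutathione beads and barcoded with DNA. With a tag-only sample included, the pool was incubated with 200 nmole of a random double-stranded 16-mer DNA library in Tris/NaCl/DTT/glycerol buffer at room temperature for 30 min, then crosslinked with 0.1% formaldehyde after washing, ligated by proximity, amplified and sequenced. For binding signal, each hexamer's read frequency for a factor is divided by its frequency for the tag-only sample.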
# ELK1 = target: T2, ELK1 (Homo sapiens, UniProt P19419 1-428); details: protein: recombinant; tags: N-terminal GST; dsDNA, one strand shown
# T2 sequence: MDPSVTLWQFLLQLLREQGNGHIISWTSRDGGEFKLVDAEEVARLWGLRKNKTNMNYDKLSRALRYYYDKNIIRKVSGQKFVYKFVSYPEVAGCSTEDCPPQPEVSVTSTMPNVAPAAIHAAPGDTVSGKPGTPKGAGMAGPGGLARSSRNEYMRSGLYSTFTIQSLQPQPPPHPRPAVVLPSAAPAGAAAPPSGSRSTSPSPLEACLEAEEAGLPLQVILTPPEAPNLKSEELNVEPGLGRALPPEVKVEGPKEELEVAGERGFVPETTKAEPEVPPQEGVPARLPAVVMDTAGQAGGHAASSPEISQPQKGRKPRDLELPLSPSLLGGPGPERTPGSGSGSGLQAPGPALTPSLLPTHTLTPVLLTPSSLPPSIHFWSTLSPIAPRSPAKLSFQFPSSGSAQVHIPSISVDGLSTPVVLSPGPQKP
# Procedure, shortened: as §1
# GABPA = target: T3, GABPA (Homo sapiens, UniProt Q06546 1-454); details: protein: recombinant; tags: N-terminal GST; dsDNA, one strand shown
# T3 sequence: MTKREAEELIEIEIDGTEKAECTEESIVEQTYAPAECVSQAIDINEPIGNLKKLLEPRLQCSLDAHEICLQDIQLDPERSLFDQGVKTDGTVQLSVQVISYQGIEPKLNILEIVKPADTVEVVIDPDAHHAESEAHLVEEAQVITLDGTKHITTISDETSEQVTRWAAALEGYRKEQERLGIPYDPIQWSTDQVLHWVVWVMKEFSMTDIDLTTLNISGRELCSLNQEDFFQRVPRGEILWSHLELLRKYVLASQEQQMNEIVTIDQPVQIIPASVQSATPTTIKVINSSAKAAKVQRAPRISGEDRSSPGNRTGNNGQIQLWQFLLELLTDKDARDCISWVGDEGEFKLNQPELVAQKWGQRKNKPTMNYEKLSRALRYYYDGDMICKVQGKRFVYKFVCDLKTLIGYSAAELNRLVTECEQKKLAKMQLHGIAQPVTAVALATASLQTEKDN
# Procedure, shortened: as §1
# ERG = target: T4, ERG (Homo sapiens, UniProt P11308 1-479); details: protein: recombinant; tags: N-terminal GST; dsDNA, one strand shown
# T4 sequence: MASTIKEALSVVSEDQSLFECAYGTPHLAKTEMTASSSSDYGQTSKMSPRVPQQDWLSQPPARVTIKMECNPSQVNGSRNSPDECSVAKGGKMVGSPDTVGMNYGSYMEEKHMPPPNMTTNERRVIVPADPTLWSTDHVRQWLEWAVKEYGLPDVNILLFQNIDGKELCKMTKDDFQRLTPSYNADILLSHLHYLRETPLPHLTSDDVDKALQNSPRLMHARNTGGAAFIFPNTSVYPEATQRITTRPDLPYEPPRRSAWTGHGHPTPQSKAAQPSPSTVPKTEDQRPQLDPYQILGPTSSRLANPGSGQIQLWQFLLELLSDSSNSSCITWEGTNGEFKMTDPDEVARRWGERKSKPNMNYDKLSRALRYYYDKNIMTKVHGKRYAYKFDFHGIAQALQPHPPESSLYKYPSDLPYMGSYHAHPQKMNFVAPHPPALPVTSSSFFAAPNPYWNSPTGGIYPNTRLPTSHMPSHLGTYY
# Procedure, shortened: as §1
# ELF1 = ELF1 (Homo sapiens, UniProt P32519 1-619); details: protein: recombinant; tags: N-terminal GST; dsDNA, one strand shown
# Procedure, shortened: as §1
# EHF = target: T5, EHF (Homo sapiens, UniProt Q9NZC4 1-300); details: protein: recombinant; tags: N-terminal GST; dsDNA, one strand shown
# T5 sequence: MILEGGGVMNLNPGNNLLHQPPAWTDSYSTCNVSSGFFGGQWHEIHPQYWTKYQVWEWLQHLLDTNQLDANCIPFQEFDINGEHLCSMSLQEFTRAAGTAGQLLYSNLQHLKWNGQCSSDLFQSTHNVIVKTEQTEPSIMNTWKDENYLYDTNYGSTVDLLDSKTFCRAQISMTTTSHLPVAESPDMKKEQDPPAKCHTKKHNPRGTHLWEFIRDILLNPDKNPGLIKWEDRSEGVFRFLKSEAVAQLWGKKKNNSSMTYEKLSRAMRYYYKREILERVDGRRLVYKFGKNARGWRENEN
# Procedure, shortened: as §1
# SPI1 = SPI1 (Homo sapiens, UniProt P17947 1-270); details: protein: recombinant; tags: N-terminal GST; dsDNA, one strand shown
# Procedure, shortened: as §1
# SPIB = SPIB (Homo sapiens, UniProt Q01892 1-262); details: protein: recombinant; tags: N-terminal GST; dsDNA, one strand shown
# Procedure, shortened: as §1
# ELK3 = target: T6, ELK3 (Homo sapiens, UniProt P41970 1-407); details: protein: recombinant; tags: N-terminal GST; dsDNA, one strand shown
# T6 sequence: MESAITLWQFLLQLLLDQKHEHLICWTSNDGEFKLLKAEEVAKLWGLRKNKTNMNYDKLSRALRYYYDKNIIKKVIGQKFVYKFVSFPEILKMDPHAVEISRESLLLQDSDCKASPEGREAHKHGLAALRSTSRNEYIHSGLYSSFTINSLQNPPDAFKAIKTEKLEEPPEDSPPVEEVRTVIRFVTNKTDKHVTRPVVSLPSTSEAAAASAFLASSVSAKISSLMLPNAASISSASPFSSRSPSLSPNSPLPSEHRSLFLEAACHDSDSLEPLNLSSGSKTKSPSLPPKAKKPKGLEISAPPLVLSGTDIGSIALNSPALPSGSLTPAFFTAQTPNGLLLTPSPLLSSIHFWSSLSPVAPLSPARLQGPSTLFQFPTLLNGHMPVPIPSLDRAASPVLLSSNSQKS
# Procedure, shortened: as §1
# FEV = target: T7, FEV (Homo sapiens, UniProt Q99581 1-238); details: protein: recombinant; tags: N-terminal GST; dsDNA, one strand shown
# T7 sequence: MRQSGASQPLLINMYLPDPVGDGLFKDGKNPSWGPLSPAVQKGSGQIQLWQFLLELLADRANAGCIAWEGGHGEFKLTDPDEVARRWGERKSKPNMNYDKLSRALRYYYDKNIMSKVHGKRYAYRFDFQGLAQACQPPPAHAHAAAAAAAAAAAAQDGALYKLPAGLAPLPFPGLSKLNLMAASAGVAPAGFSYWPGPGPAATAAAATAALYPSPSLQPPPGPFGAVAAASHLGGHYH
# Procedure, shortened: as §1
# ETV5 = ETV5 (Homo sapiens, UniProt P41161 1-510); details: protein: recombinant; tags: N-terminal GST; dsDNA, one strand shown
# Procedure, shortened: as §1
# HSF1 = HSF1 (Homo sapiens, UniProt Q00613 1-529); details: protein: recombinant; tags: N-terminal GST; chain copies: 3; dsDNA, one strand shown
# Procedure, shortened: as §1
# SPIC = target: T8, SPIC (Homo sapiens, UniProt Q8N5J4 1-248); details: protein: recombinant; tags: N-terminal GST; dsDNA, one strand shown
# T8 sequence: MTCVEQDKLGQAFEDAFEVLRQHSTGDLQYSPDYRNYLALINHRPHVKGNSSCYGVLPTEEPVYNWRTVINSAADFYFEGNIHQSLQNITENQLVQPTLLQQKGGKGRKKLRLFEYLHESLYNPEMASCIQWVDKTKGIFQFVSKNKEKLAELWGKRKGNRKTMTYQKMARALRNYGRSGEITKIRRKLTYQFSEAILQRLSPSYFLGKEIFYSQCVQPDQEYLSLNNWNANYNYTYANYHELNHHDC
# Procedure, shortened: as §1
# ELF4 = ELF4 (Homo sapiens, UniProt Q99607 1-663); details: protein: recombinant; tags: N-terminal GST; dsDNA, one strand shown
# Procedure, shortened: as §1
# ELK4 = target: T9, ELK4 (Homo sapiens, UniProt P28324-2 1-405); details: protein: recombinant; tags: N-terminal GST; dsDNA, one strand shown
# T9 sequence: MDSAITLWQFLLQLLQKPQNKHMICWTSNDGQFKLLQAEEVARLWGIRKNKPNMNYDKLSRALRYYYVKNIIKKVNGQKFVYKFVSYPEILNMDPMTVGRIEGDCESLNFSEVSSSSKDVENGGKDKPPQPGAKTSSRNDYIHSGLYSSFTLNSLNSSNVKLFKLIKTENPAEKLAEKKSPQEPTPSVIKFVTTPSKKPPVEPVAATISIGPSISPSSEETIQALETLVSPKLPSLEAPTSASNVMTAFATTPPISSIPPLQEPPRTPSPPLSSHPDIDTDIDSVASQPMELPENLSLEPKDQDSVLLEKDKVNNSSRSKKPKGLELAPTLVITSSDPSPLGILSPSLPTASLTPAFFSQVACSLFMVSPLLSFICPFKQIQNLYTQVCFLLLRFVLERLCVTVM
# Procedure, shortened: as §1
# ETV2 = target: T10, ETV2 (Homo sapiens, UniProt O00321 1-342); details: protein: recombinant; tags: N-terminal GST; dsDNA, one strand shown
# T10 sequence: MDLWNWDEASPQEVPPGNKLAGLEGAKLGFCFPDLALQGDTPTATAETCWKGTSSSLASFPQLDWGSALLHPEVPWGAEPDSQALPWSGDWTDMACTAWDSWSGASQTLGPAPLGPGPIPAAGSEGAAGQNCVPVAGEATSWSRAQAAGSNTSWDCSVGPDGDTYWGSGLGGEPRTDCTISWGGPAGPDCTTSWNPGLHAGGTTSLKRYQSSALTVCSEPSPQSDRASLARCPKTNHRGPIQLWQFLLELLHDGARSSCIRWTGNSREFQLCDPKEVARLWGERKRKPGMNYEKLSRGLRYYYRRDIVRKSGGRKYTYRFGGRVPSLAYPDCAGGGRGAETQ
# Procedure, shortened: as §1
# ELF3 = target: T11, ELF3 (Homo sapiens, UniProt P78545 1-371); details: protein: recombinant; tags: N-terminal GST; dsDNA, one strand shown
# T11 sequence: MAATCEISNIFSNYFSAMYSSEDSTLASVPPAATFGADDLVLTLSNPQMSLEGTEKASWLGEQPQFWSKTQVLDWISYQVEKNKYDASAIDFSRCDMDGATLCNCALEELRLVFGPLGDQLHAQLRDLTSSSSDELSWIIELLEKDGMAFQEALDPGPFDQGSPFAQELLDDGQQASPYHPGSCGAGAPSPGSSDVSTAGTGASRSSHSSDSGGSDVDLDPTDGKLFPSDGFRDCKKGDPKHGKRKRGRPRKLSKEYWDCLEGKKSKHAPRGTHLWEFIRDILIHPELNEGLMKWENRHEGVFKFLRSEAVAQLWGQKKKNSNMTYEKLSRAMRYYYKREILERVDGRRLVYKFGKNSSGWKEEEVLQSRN
# Procedure, shortened: as §1
# CRX = CRX (Homo sapiens, UniProt O43186 1-299); details: protein: recombinant; tags: N-terminal GST; dsDNA, one strand shown
# Procedure, shortened: as §1
# ETV1 = ETV1 (Homo sapiens, UniProt P50549 1-477); details: protein: recombinant; tags: N-terminal GST; dsDNA, one strand shown
# Procedure, shortened: as §1
# Sequence of HSF1 (Q00613 whole entry): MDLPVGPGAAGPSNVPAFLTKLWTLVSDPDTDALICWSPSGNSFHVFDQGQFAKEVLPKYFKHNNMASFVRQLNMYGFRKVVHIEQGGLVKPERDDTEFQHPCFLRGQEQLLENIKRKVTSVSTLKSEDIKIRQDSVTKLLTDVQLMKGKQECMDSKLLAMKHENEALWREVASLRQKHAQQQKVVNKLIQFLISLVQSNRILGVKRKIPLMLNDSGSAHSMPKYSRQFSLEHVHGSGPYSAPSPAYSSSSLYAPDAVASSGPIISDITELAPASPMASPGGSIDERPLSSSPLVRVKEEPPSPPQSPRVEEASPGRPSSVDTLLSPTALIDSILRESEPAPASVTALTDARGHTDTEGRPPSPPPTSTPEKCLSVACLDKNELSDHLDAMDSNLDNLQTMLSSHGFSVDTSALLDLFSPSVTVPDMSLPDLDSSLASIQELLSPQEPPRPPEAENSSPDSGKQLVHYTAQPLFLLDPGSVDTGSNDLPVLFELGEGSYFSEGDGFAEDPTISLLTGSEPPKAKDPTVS
# Sequence of ETV5 (P41161 whole entry): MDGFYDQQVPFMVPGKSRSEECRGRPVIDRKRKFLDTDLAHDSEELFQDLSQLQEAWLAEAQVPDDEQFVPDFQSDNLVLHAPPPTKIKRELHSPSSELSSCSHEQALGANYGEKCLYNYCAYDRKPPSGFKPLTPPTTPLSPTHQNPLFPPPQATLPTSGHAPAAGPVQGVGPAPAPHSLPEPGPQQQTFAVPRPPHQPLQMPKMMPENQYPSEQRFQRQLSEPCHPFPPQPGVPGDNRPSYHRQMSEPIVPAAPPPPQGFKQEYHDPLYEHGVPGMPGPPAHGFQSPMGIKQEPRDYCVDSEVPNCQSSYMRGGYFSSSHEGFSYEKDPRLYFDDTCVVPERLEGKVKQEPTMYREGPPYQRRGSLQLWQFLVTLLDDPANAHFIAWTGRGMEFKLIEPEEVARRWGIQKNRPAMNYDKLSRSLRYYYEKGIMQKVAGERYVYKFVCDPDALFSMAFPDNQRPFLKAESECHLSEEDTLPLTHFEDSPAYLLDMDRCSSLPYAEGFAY
# Sequence of ELF4 (Q99607 whole entry): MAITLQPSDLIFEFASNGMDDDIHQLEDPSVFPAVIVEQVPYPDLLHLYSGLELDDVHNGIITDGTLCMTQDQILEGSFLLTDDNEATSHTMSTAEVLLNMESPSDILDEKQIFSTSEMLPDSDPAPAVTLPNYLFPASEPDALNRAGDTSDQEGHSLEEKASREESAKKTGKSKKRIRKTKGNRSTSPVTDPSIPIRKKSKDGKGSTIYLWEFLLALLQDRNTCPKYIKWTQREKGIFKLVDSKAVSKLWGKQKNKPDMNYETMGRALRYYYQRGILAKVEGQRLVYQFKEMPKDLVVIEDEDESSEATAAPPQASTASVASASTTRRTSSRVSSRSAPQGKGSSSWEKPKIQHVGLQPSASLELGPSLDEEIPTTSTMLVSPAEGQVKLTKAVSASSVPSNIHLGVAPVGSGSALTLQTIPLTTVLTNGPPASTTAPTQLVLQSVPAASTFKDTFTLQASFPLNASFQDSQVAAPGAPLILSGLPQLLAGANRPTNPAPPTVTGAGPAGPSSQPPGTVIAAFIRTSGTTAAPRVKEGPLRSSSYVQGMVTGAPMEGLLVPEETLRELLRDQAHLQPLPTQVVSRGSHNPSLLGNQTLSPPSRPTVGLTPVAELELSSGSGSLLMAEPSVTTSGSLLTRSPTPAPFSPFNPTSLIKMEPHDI
# Sequence of CRX (O43186 whole entry): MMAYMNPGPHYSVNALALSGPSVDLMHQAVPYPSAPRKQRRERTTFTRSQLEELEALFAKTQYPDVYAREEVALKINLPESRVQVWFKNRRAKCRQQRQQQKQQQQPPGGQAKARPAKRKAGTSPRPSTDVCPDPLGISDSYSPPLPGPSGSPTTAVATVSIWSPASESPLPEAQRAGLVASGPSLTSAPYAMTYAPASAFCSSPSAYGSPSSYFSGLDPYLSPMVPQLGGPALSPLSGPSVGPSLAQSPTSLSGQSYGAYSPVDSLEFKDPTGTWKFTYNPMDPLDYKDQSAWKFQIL
# Sequence of ELF1 (P32519 whole entry): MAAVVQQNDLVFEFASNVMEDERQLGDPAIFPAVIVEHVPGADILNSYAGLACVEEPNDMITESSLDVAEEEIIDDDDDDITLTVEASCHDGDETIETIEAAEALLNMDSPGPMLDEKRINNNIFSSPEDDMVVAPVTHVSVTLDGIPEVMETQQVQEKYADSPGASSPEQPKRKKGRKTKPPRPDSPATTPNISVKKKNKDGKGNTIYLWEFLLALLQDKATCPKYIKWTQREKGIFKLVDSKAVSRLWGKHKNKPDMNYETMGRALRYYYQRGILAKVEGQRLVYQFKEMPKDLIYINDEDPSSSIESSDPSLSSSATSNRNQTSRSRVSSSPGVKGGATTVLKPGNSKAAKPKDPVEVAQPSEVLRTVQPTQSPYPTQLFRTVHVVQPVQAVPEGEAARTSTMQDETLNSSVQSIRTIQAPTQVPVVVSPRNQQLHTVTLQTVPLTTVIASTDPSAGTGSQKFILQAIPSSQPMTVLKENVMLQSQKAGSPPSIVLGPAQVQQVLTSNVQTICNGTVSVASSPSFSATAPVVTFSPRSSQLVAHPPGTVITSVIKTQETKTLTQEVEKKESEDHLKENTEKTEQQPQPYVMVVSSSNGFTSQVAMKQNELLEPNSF
# Sequence of SPIB (Q01892 whole entry): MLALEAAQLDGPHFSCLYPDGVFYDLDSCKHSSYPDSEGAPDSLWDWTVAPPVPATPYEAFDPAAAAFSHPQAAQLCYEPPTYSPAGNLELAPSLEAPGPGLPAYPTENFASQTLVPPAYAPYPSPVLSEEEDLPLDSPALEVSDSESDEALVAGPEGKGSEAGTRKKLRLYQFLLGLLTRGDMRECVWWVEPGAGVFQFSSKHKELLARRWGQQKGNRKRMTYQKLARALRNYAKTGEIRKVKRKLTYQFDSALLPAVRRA
# Sequence of ETV1 (P50549 whole entry): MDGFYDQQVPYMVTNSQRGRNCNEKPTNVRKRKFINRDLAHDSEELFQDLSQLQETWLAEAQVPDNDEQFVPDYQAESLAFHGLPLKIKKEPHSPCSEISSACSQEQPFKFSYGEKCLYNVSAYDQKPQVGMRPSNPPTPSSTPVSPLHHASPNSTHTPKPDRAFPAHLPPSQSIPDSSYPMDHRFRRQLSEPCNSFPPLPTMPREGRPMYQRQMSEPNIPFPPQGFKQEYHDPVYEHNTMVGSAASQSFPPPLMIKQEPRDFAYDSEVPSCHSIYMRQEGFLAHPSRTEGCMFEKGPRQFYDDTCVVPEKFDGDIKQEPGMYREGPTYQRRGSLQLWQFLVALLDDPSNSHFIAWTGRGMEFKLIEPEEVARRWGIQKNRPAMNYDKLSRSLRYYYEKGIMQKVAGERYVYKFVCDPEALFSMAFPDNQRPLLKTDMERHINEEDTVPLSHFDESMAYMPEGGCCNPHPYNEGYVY
sequence,measurement,setting,value
CTTCGC,binding signal,FLI1,"1.43 fold enrichment (6-mer frequency, TF over GST control)"
same,binding signal,ELK1,"1.56 fold enrichment (6-mer frequency, TF over GST control)"
same,binding signal,GABPA,"1.5 fold enrichment (6-mer frequency, TF over GST control)"
same,binding signal,ERG,"1.53 fold enrichment (6-mer frequency, TF over GST control)"
same,binding signal,ELF1,"1.46 fold enrichment (6-mer frequency, TF over GST control)"
same,binding signal,EHF,"1.32 fold enrichment (6-mer frequency, TF over GST control)"
same,binding signal,SPI1,"1.42 fold enrichment (6-mer frequency, TF over GST control)"
same,binding signal,SPIB,"1.6 fold enrichment (6-mer frequency, TF over GST control)"
same,binding signal,ELK3,"1.7 fold enrichment (6-mer frequency, TF over GST control)"
same,binding signal,FEV,"1.41 fold enrichment (6-mer frequency, TF over GST control)"
same,binding signal,ETV5,"1.31 fold enrichment (6-mer frequency, TF over GST control)"
same,binding signal,HSF1,"1.63 fold enrichment (6-mer frequency, TF over GST control)"
same,binding signal,SPIC,"1.18 fold enrichment (6-mer frequency, TF over GST control)"
same,binding signal,ELF4,"1.45 fold enrichment (6-mer frequency, TF over GST control)"
same,binding signal,ELK4,"1.32 fold enrichment (6-mer frequency, TF over GST control)"
same,binding signal,ETV2,"1.62 fold enrichment (6-mer frequency, TF over GST control)"
same,binding signal,ELF3,"1.37 fold enrichment (6-mer frequency, TF over GST control)"
same,binding signal,CRX,"1.24 fold enrichment (6-mer frequency, TF over GST control)"
same,binding signal,ETV1,"1.52 fold enrichment (6-mer frequency, TF over GST control)"
